# Assay outcomes: PubChem BioAssay, National Center for Advancing Translational Sciences (NCATS)
# Only some compounds are listed: those with a hit (about 2.1% of all), similar ones and a draw of the others.
# aSyn yeast inh – rescues yeast growth from alpha-synuclein toxicity. Yeast expressing alpha-synuclein, growth rescue, BacTiter-Glo, 24 h. Potency, µM (doses to about 46.1 µM), for inactives: at the top dose growth rescue (activation), most hits filed as activators. actives 0.14% (n = 370,000). AID 652106; also: % of control where 0% means no effect; nearly all actives have a fitted effect of over 65% in size
#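 Readout is rescue of growth in alpha-synuclein-expressing yeast, so inhibitors of toxicity appear as activators. Growth after 24 hr at 30 deg C in galactose medium is quantified by luminescence.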
# Abeta yeast res – A-beta toxicity reversal in yeast; yeast expressing A-beta42, growth rescue, OD600, 48 h; response scale: 0% DMSO, 100% iron-clioquinol control; Potency, µM (top dose mostly 46.1 µM), most hits filed as activators; actives 0.063% (n = 410,000); also: nearly all actives have a fitted effect of over 55% in size
#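 Yeast growth medium received pinned compounds, then yeast cells expressing toxic A-beta were added; plates incubated at 30 C for 48 hr. Growth read as absorbance at 600 nm, normalized to DMSO and equimolar FeCl3 plus clioquinol controls.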
# FUS yeast rescue – rescues growth of FUS-expressing yeast | AID 1347120 | actives 0.24% (n = 390,000) | S. cerevisiae FUS-expressing, growth rescue, OD600, 24 h | Potency, µM (doses to about 76.6 µM), actives largely listed as activators;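 also: plate controls were DMSO vehicle for no effect and reference control for full effect; nearly all actives have a fitted effect of over 55% in size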
#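 Galactose (2%) drives FUS expression in yeast precultured in raffinose; seeding density OD 0.005. Test compounds incubated 24hr at 30C and 99% humidity before absorbance at 600 nm was measured.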
# TDP-43 yeast inh – TDP-43 toxicity inhibition in yeast; TDP-43 expressing yeast growth rescue, BacTiter-Glo, 24 h; Potency, µM (top dose mostly 46.1 µM), without a hit: at the highest dose growth rescue (activation), hits mostly activators; actives 1.8% (n = 410,000); AID 652104; also: % of control where 0% means no effect; nearly all actives have a fitted effect of over 50% in size
#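 In this qHTS, compounds that restore growth of yeast expressing TDP-43 appear as activators. Cells (OD600=0.02, galactose medium, raffinose-pregrown) are incubated with compound 24 hr at 30 deg C and growth is quantified by BacTiter-Glo.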
# * marks the source's active call; other numbers are inactive results; i = inactive; u = inconclusive; x = no result shown; ! = a repeat was not active; [ ] = another dose, or the depositor's remark. Calls follow the shape of the dose curve; as a rule, active = well fitted curve in the direction sought with a large enough effect; inconclusive = small, poorly fitted or top-dose-only effect, or another doubt; inactive = no such curve, though single readings can be large; an effect the other way counts as inactive or inconclusive. Potency is read from the fitted curve at half-maximal effect.
SMILES,aSyn yeast inh,Abeta yeast res,FUS yeast rescue,TDP-43 yeast inh
CNc1nc(-c2ccccc2)[n+](-c2ccc(C)cc2)s1,-9%,i,i,14µM*
O=C(NC1CCCCN(Cc2cccc(C(F)(F)F)c2)C1=O)c1c(F)cccc1F (configuration not stated),x,x,i,x
Cc1cc2ncn(/N=C/c3ccc([N+](=O)[O-])o3)c2cc1C,u,i,i,8.9µM*
COc1ccc(OC)c(NS(=O)(=O)c2ccc(-c3cc(C)no3)s2)c1,x,i,i,16µM*
Cc1ccc(S(=O)(=O)N2CCN(c3nc(-n4ccnc4)nc4ccccc34)CC2)cc1,2µM*,x,x,x
COc1ccc(S(=O)(=O)n2oc(=O)cc2-c2ccccc2)cc1OC,u,i,i,14µM*
c1ccc(-c2cn(-c3ccccc3)c3ncnc(N4CCCCC4)c23)cc1,-1%,i,i,18µM*
O=c1oc(CCCO)cc2ccc(C#Cc3ccsc3)cc12,-10%,i,i,14%
O=C(Nc1cccc(-c2csc(Nc3ccccc3)n2)c1)c1ccccc1,-22%,i,i,6.3µM*
Cc1cccc(NC(=O)c2nc[nH]c2C(=O)N[C@@H](CC(C)C)C(=O)OC(C)(C)C)c1,-2%,6.3µM*,i,24%
COC(=O)c1ccccc1NC(=O)CSc1c2c(nc3ccc(Cl)cc13)CCCC2,x,i,i,u
S=C(NCc1ccccc1)NCc1cccc(Cl)c1,3%,14µM*,i,29%
CC(C)(C)C(=O)OCCNc1nc(-c2cccs2)nc2ccccc12,-12%,x,x,x
CCn1c(COc2ccccc2)nnc1SCC(=O)Nc1cc(C)ccc1OC,-10%,i,i,1%
O=C(CSc1nnc(-c2ccccn2)o1)Nc1ccccc1,-9%,i,i,-5%
Cc1ccc(OCC(=O)NCC(=O)OCc2cc(=O)n3nc(CC(C)C)sc3n2)cc1,x,i,i,-3%
NNc1ncnc2scc(-c3ccc(Cl)cc3)c12,14%,i,i,16µM*
CC(/C=N/NC(=O)c1cc(C2CC2)[nH]n1)=C\c1ccccc1,0%,i,i,8%
CN(Cc1cnc2nc(N)nc(N)c2n1)c1ccc(C(=O)NC(CCC(=O)O)C(=O)O)cc1 (configuration not stated),2%,i,x,16µM*
O=C(C1CCC(=O)N(C2CCCCCC2)C1)N1CCN(c2ccccc2Cl)CC1 (configuration not stated),10%,x,u,35µM*
Cc1ccc(NC(=O)CC2SC(=O)N(c3ccccc3)C2=O)cc1 (configuration not stated),5%,i,i,20µM*
COc1ccc(S(=O)(=O)Nc2cc(Cl)ccc2OC)cc1,24%,i,x,3.2µM*
O=C(CCn1nnc(-c2cccs2)n1)N1CCOCC1,x,x,i,x
CCCCCCNC(=O)C1CSCCS(=O)(=O)N1Cc1ccc(F)cc1 (configuration not stated),x,x,i,x
COc1cccc(N2CCN(C(=S)Nc3ccccc3OC)CC2)c1,1%,i,i,0%
SMILES,aSyn yeast inh,Abeta yeast res,FUS yeast rescue,TDP-43 yeast inh
CN(C)c1ccc(/C=C2\C=Cc3ccccc32)cc1F,-18%,x,x,x
O=C(NCc1ccccc1)C1C(=O)Nc2ccccc2C(=O)N1C1CCCC1 (configuration not stated),2%,i,i,15%
O=C(NCCc1c[nH]c2ccccc12)OCc1cn(Cc2cccc(F)c2F)nn1,x,x,i,x
Cn1ncc2c(NCc3cccc(Cl)c3)ncnc21,x,i,i,14µM*
COc1ccccc1/C=C/c1ccnc2ccccc12,6%,x,x,x
COc1ccccc1Cn1c(C)c(C(=O)NCc2ccc3c(c2)OCCO3)sc1=O,0%,i,u,0%
CC(C)C[C@@H]1COc2cc(N3CCCC3)ccc2S(=O)(=O)N1C,x,x,i,x
CC(=O)/C(=C\N(C)C)Sc1ccc(Cl)cc1,u,u,i,22µM*
COc1ccccc1/C=C1/C(=O)N(c2cc(C)cc(C)c2)C(c2cccc([N+](=O)[O-])c2)S1(=O)=O (configuration not stated),-14%,i,i,11µM*
Cc1[nH]n(-c2ccccc2)c(=O)c1/C=N/NC(=O)c1ccccc1F,9%,10µM*,i,u
CC1Cc2nc(SCC(=O)N3CCN(c4ccccc4)CC3)n(CCc3ccccc3)c(=O)c2S1 (configuration not stated),2%,i,14µM*,u
O=C(c1ccc(N2CCCC2=O)cc1)N1CCN(c2ccc(Cl)cc2)CC1,9%,i,i,u
CCOC(=O)Nc1cccc(C(=O)O)c1,0%,i,i,-6%
CCc1nnc(NC(=O)CSc2nnc(-c3ccccc3O)n2CC)s1,0%,i,i,-8%
C(=C\c1ccnc2ccccc12)/c1cccnc1,-2%,x,x,x
Cc1sc2ccccc2[n+]1CC(=O)O,-4%,i,i,6%
Cc1ccc(-n2ncc(C(=O)NCc3cccs3)c2C2CCN(C(=O)OC(C)(C)C)CC2)cc1C,x,i,20µM*,-11%
O=C(Nc1nc2ccccc2s1)C1CCCN1S(=O)(=O)c1ccc(Cl)cc1 (configuration not stated),19%,i,u,18µM*
O=S(=O)(NCC(c1cccs1)S(=O)(=O)c1ccccc1)c1ccc(F)c(C(F)(F)F)c1 (configuration not stated),x,i,i,u
O=C(C1CCN(S(=O)(=O)c2ccc3ccccc3c2)CC1)N1CCN(c2ncccn2)CC1,7%,i,i,20µM*
Cc1cc(Cl)ccc1OCC(=O)Nc1ccccc1N1CCOCC1,2%,i,i,13µM*
Cc1ccc(Cc2c(-c3ccccc3)nc3ccc(Br)cn23)cc1,18%,i,i,22µM*
COc1ccc(-c2nc3cccc(C)n3c2Nc2ccc(C)cc2)cc1,-16%,x,x,x
CCC(C)Sc1cc(-c2nc3ccc(C)cn3c2NCc2ccccc2)ccc1OC (configuration not stated),-56%,i,32µM*!,29%
COC(=O)C[C@@H]1CC[C@H]2[C@@H](COc3ccc(NC(=O)Nc4ccccc4Cl)cc3C(=O)N2C)O1,x,x,i,x
CC(=O)Nc1cc(C(=O)NCc2ccc(C)cc2)ccc1S(=O)(=O)c1ccc(Cl)cc1,0%,i,i,29%
CCc1cccc(NC(=O)Cn2cc(C(=O)c3ccncc3)c(=O)c3cc(C)c(C)cc32)c1,x,i,u,6%
